Data published in PubChem BioAssay AID1421 (Emory University Molecular Libraries Screening Center, 2008).
About 140 (11%) of roughly 1,300 compounds were called active. How the calls were made is not given here. Only a sample is shown. Results with a measured potency or affinity are listed apart.

target: Prostaglandin E2 receptor EP2 subtype (Homo sapiens) (UniProt P43116); test: EP2 receptor modulators, dose response, cell-based, human EP2, PGE2 EC50 shift (AID 1421); details: EP2-expressing cells, PGE2 EC50 shift by compound; at 20 µM
Sequence (P43116 whole entry, looked up): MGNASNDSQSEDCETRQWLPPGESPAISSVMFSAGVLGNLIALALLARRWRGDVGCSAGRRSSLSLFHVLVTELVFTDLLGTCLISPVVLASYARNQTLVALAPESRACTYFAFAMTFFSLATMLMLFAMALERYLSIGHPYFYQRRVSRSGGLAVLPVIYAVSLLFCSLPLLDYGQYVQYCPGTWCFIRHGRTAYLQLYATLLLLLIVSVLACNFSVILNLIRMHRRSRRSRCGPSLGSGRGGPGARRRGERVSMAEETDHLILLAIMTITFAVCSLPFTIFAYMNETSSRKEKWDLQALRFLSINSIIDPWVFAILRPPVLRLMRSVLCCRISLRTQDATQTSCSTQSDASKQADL

PGE2 EC50 with compound, inactive:
CCOc1ccccc1NC(=O)c1ccccc1-c1nc(-c2ccccc2)no1 0.4 nM
Cc1onc(-c2ccccc2Cl)c1-c1nc(-c2ccncc2)no1 0.49 nM
Cc1nn2c(N3CCN(C(=O)c4ccco4)CC3)cc(C(C)(C)C)nc2c1-c1ccccc1 1.08 nM
Cc1ccc(NCc2n[nH]c(=S)n2Cc2ccccc2)cc1Cl 0.64 nM
O=C(O)/C=C/c1ccccc1Oc1ccc(Cl)cc1Cl 1.45 nM
COc1ccc(OC)c(/C=C/C(=O)N2CCCc3ccccc32)c1 0.28 nM
COc1cc2c(cc1OC)-c1cc(Nc3ccc4c(c3)OCCO4)nc(=O)n1CC2 0.72 nM
C=C(C)Cn1c(C)cc(C)c(S(=O)(=O)c2ccc(C)cc2)c1=O 0.32 nM
COC(=O)c1c(NC(=O)CSc2nnc(-c3ccco3)n2Cc2ccccc2)sc(C)c1C 0.82 nM
CCc1cc2cc3c(cc2nc1SCC(=O)OC(C)C)OCO3 0.14 nM
O=c1[nH]c2ccc(Cl)cc2c(-c2ccccc2)c1N1CCN(c2ccccn2)CC1 0.62 nM
CCOC(=O)C1CCN(c2c(C(=O)c3ccccc3)cnc3ccc(CC)cc23)CC1 0.81 nM
O=c1[nH]c2ccc(Br)cc2c(-c2ccccc2)c1N1CCOCC1 0.39 nM
CCOC(=O)C1CCN(c2c(C(=O)c3ccccc3)cnc3ccc(Cl)cc23)CC1 0.39 nM
O=C(Nc1cccc2cccnc12)c1ccc(Br)o1 0.36 nM
CCOP(=O)(OCC)c1nc(/C=C/c2ccccc2)oc1NCc1ccccc1 0.52 nM
CC1CCCN(C(=O)CSc2cnc3ccccc3n2)C1 (stereo not given) 1.42 nM
COCC(=O)Nc1sc2c(c1C(=O)OC)CCC(C)C2 (stereo not given) 0.38 nM
CCOC(=O)c1c(N)sc2c1CCC(CC)C2 (stereo not given) 0.46 nM
CCn1nnnc1SCC(=O)Nc1cccc(C)n1 1.23 nM
COc1cccc(C2=NN(C(=O)c3cccs3)C(O)(C(F)(F)F)C2)c1 (stereo not given) 0.25 nM
CN(C)c1nccc(N(Cc2ccccc2)Cc2ccccc2)c1C#N 0.29 nM
S=C(Nc1ccccc1Cl)N(Cc1ccccc1)Cc1ccccn1 0.41 nM
Cc1ccc(C(C)C)c(OCCn2c(=O)oc3ccccc32)c1 0.33 nM
CC(C)(C)C1CCc2onc(C(=O)Nc3cccnc3)c2C1 (stereo not given) 0.4 nM
c1ccc(C2Nc3ccccc3Oc3ccccc32)cc1 (stereo not given) 0.21 nM
O=C(NCCC1=CCCCC1)c1cccc2c1C(=O)N(C1CCCCC1)C2 1.89 nM
Cc1ccc(S(=O)(=O)N2c3ccccc3OCC2C(C)(C)C)cc1 (stereo not given) 0.14 nM
Cc1ccc2c(c1)N(S(=O)(=O)c1ccc(F)cc1)C(C(C)(C)C)CO2 (stereo not given) 0.45 nM
CCC(=O)N(CC)c1nc(-c2cc(OC)ccc2OC)cs1 0.24 nM
CCCOP(=O)(OCCC)c1nc(-c2ccccc2)oc1NCc1ccccc1 0.15 nM
CCOc1ccc(OCC)c(NC(=O)CN2CCN(c3cccc(C)c3)CC2)c1 0.86 nM
O=C(O)c1cc(C(=O)O)cc(N2C(=O)c3ccccc3C2=O)c1 0.39 nM
O=c1c2ccccc2c(-c2ccccc2)nn1Cc1c(Cl)cccc1Cl 0.41 nM
O=C1CCCc2ccccc2N1Cc1c(Cl)cccc1Cl 0.64 nM
CN(Cc1cccs1)c1nc(-c2cccnc2)nc2ccccc12 0.64 nM
CC(C)CCn1c(Oc2ccc(Cl)cc2)nc2c1c(=O)n(C)c(=O)n2C 0.31 nM
O=c1c2ccccc2c2ccccc2c(=O)n1Cc1ccco1 0.45 nM
CCCCn1c(C)cc(C)c(S(=O)(=O)c2ccccc2C)c1=O 0.31 nM
CC(C)CCn1c(O)c(N=NC(=O)c2ccco2)c2ccccc21 0.33 nM
CCCN(CCC)C(C)C(=O)NCC1(c2ccccc2)CCCC1 (stereo not given) 0.23 nM
CCSc1nc2ccccc2n1Cc1ccccc1F 0.31 nM
CC1CCN(C(C)C(=O)Nc2ccccc2-c2ccccc2)CC1 (stereo not given) 0.26 nM
Cc1ccc(S(=O)(=O)NCC(=O)OCN2C(=O)c3ccccc3C2=O)cc1 2.7 nM
Cc1ccc(S(=O)(=O)c2ccc(Oc3cccc(C)c3)cc2)cc1 0.66 nM
COc1ccc(OCC(=O)NC(=S)Nc2ccc3c4c(cccc24)CC3)cc1 11.2 nM
COc1ccc(-c2cc(C(F)(F)F)n3nc(C(=O)N(C)Cc4ccccc4)cc3n2)cc1OC 0.42 nM
CN(C)c1nc(N2CCOCC2)nc(N(c2ccccc2)c2ccccc2)n1 0.59 nM
Cc1cnn(-c2nc(-c3ccccc3)cc(-c3ccccc3)n2)c1 0.56 nM
COc1ccc(-c2cc(C(F)(F)F)nc(NC3CCCC3)n2)cc1OC 0.54 nM
COc1ccc(C2=Nn3c(nnc3-c3ccccc3)SC2)cc1OC 0.88 nM
c1ccc(Nc2nc(N3CCNCC3)nc(N3CCOCC3)n2)cc1 0.98 nM
CC(=O)c1sc2nc(-c3ccc(C)cc3)c3c(c2c1N)CCCC3 0.52 nM
O=C(/C(=C/O)N=Nc1ccccc1)c1cccs1 2.24 nM
COCCOC(=O)c1c(C)oc2ccc(OCc3ccccc3)cc12 0.53 nM
c1ccc(Oc2nc3ccccc3n3cccc23)cc1 0.38 nM
Cc1cc(C)c2c(n1)sc1c(=O)n(Cc3ccccc3Cl)nnc12 0.29 nM
O=C1c2ccccc2OC2(C=Cc3ccccc3O2)N1Cc1ccccc1 (stereo not given) 0.27 nM
Clc1ccc(-c2nn3c(-c4ccccc4)nnc3s2)cc1 1.36 nM
CCCCOC(=O)Sc1nc2ccccc2o1 2.08 nM
COc1ccc(C(=O)NCCCN2CCOCC2)cc1OC 0.55 nM
COc1ccc(-c2cc(C(F)(F)F)nc(NCc3ccco3)n2)cc1OC 0.48 nM
CC(=O)Oc1c2c(c3c(c1CC=C(C)C)O[C@]14C(=C[C@@H]5CC1C(C)(C)OC4(C/C=C(\C)C(=O)O)C5=O)C3=O)OC(C)(CCC=C(C)C)C=C2 (stereo not given in full) 7.31 nM
O=c1cc(N2CCCCC2)c(-c2ccccc2)nn1Cc1c(Cl)cccc1Cl 1.07 nM
O=c1cc2c(nn1Cc1c(Cl)cccc1Cl)-c1ccccc1CC2 0.74 nM
Cc1ccc(Oc2nc(-c3ccccc3)ncc2S(C)(=O)=O)cc1 0.58 nM
O=C(O)c1ccc(CNCc2cccc(Cl)c2Cl)cc1 1.05 nM
CCOC(=O)C1=CN(CC2CCCO2)C=C(C(=O)OCC)C1c1ccccc1C(F)(F)F (stereo not given) 0.31 nM
C=CCC1(C)C(=O)N(c2ccccc2)c2ccccc21 (stereo not given) 0.38 nM
Brc1cccc(-c2nnc(SCc3ccon3)n2-c2ccccc2)c1 0.48 nM
COc1ccc(Oc2cc(C(F)(F)F)nc(N(C)C)n2)cc1 0.6 nM
Cc1cc(C)n(-c2nc(C)nc3c2cnn3-c2ccccc2)n1 0.41 nM
COC(=O)c1ccc(-c2ccco2)n1Cc1cccc(C)c1 0.17 nM
Cc1nn(Cc2c(Cl)cccc2Cl)c(C)c1C(=O)NCc1ccc(C)n1C 0.76 nM
O=C(CSc1nc2cc(Cl)ccc2s1)N1CCCc2ccccc21 0.24 nM
C/C(=N\N=C(c1ccccc1)c1ccccc1)c1ccco1 0.47 nM
CCOC(=O)c1ccccc1NC1c2ccccc2C(=O)N1c1cc(C)ccn1 (stereo not given) 0.34 nM
CCOc1ccccc1NC(=O)c1c(Br)cnn1C 0.79 nM
CCOc1ccccc1Cn1c(=O)oc2ccc(C)cc21 0.36 nM
O=C(CSc1ncnc2c1oc1ccccc12)Nc1cccc(F)c1 2.94 nM
COc1cccc(/C=N/c2oc(-c3ccccc3)cc2C#N)c1O 8.67 nM
COc1ccc(Nc2nc(-c3cc4cccc(OC)c4oc3=O)cs2)cc1 0.92 nM
O=C(CSc1nnc(COc2ccccc2)n1-c1ccccc1)c1ccccc1 0.74 nM
Cc1cc(C)cc(OC2CCCCC2NS(=O)(=O)c2ccccc2)c1 (stereo not given) 0.48 nM
C=CCOc1ccccc1CNc1ccccc1C 0.32 nM
COc1ccccc1C(=O)NC(=S)Nc1cc(C(=O)O)ccc1C 0.34 nM
Cc1cc(SCC(=O)NCCC2=CCCCC2)nc2ccccc12 0.21 nM
CCCc1cc(=O)n2[nH]c(NCc3cccs3)nc2n1 0.94 nM
N#CN=C1SCCS1 0.67 nM
CSc1ncnc2sc(C)c(C)c12 0.56 nM
C=CCSc1ncnc2sc(C)c(C)c12 0.85 nM
CC(C)c1ccc2c(c1)CCC1C(C)(C(N)=O)CCCC21C (stereo not given) 0.38 nM
Cn1c(/C=C/N(Cc2ccccc2)c2ccccc2)c([N+](=O)[O-])c(=O)n(C)c1=O 0.45 nM
CCN(CC)CCN1C(=O)c2cccc3cc(N)cc(c23)C1=O 0.76 nM
Brc1ccccc1Cn1c(-c2cscn2)nc2ccccc21 0.39 nM
